“And” between values parts separate entries of the source, which are not always exact repeats. Equal entries are not always repeated. The panel holds about 79,000 compounds, 15% with a hit somewhere; the sample as a whole holds those more often. The source holds several records for some structures; these can differ, active in one and inactive in another. The source made the active and inactive calls. No stated cut-off is given here; in the data, active means growth inhibition above about 70%; inactive means the rest.

Among the data in PubChem BioAssay (NCI) are growth inhibition values, retold here.

One test is described as follows: NCI Yeast Anticancer Drug Screen. Data for the sgs1 mgt1 strain (AID 161).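 Further: 0% = growth of cultures given vehicle only.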 The following applies: S. cerevisiae sgs1 mgt1 strain, at 50.0 µM, stronger effect = higher value. The essentials:
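Read-out: growth inhibition vs vehicle controls. Cells: mutant yeast strain deficient in DNA damage repair.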
On to `CNC(=O)OCc1c(COC(=O)NC)c(C)n(-c2ccc(Cl)c(Cl)c2)c1C`, for which the growth inhibition is 89.5% (active).

Regarding `COc1ccc2nc(N/N=C/c3sccc3C)cc(C)c2c1`, the growth inhibition is 84.1% (active).

As to `CCCCCCCCCCCC[N+](C)(C)Cc1ccccc1` (tested in a mixture with another compound), the growth inhibition was 99.7% (active) and 99.8% (active) and 99.5% (active).

With `CC(C)c1ccc(O)c(=O)cc1`, the growth inhibition is 93.5% (active) and 94% (active) and 93% (active).

As for `S=c1[nH]nc(Cc2ccccc2)c(=S)[nH]1`, the growth inhibition is 86.3% (active).

On to `COc1ccc2nc3cccc([N+](=O)[O-])c3c(NCCCO)c2c1`, for which the growth inhibition is 82.9% (active).

Regarding `CCN(CC)CCSc1c2ccccc2nc2cc(NCC(=O)Nc3ccccc3-c3ccccc3NC(=O)CNc3ccc4c(SCCN(CC)CC)c5ccccc5nc4c3)ccc12`, the growth inhibition was 89.2% (active).

Consider `Cc1ccc(N(C=O)c2c([N+](=O)[O-])cc([N+](=O)[O-])c3c2=[N+]([O-])CN=3)cc1`, for which the growth inhibition was 58.8% (inactive).

On to `Nc1ccccc1SSc1ccccc1N`, for which the growth inhibition is 99.3% (active).

`COc1ccc(C(=O)OCCc2ccccc2)cc1`: the growth inhibition is 6.8% (inactive).

Consider `COc1ccc(C(=O)NCCN(C)C)c2nc3ccccc3cc12`, for which the growth inhibition is 30.6% (inactive).

As to `NCC(O)CSCc1ccc(Cl)cc1` (stereo not drawn), the growth inhibition was 31% (inactive).

For `O=c1[nH]c(=O)n(CCCO)cc1F`, the growth inhibition was -33.4% (inactive).

For the compound `CCCCCCCCCCCC[N+](C)(C)C`, the growth inhibition is 49% (inactive) and 92.5% (active) and 48.6% (inactive).

With `COc1ccc(/C(=N/O)c2ccccc2C2=Nc3ccccc3C(NCc3ccccc3)O2)cc1C` (stereo not drawn), the growth inhibition is 95.8% (active).

For the compound `CCCC(=O)OC(OC(=O)CCC)c1ccc([N+](=O)[O-])o1`, the growth inhibition is 53.4% (inactive).

Regarding `O=C(/C(=C/c1ccccc1)CBr)c1ccccc1`, the growth inhibition is 74% (active) and 59% (inactive).

As to `O=C(Cc1ccccc1F)NC1=C(Cl)C(=O)c2ccccc2C1=O`, the growth inhibition is 11.4% (inactive).

`Cc1cccc(N2CCN(C(=O)/C(=C/c3ccccc3)NC(=O)c3ccccc3)CC2)c1`: the growth inhibition was -13.3% (inactive).

In the case of `OCC(O)C(O)C(O)C(O)c1nc2ccccc2[nH]1` (stereo not drawn), the growth inhibition is 2% (inactive) [middle of 5 runs].

As to `c1cc(Nc2ccc3c(c2)OCO3)c2cc(C3CCCCC3)ccc2n1`, the growth inhibition was 99.2% (active).

`Cc1ccc2nc(N/N=C/c3ccc(C)s3)cc(C)c2c1`: the growth inhibition was 91.8% (active).

In the case of `COc1cc(NCCCCCNC(C)C)c2ncccc2c1Cl`, the growth inhibition was 52.5% (inactive).

As to `COc1ccc2cc(CN3CCC(C4CCN(Cc5ccc6cc(OC)ccc6c5)CC4)CC3)ccc2c1`, the growth inhibition is 83.2% (active).

For the compound `CC(=O)O/N=C/c1c2ccccc2cc2ccccc12`, the growth inhibition was 63.6% (inactive).

As to `CC[C@@]1(OC(=O)CN(C)C)C(=O)OCc2c1cc1n(c2=O)Cc2cc3ccccc3nc2-1`, the growth inhibition is 93.6% (active).

Regarding `CC1(C)CC(=O)C(C(CC(c2ccccc2)c2cc3c(cc2O)OCO3)C2=C(O)CC(C)(C)CC2=O)=C(O)C1` (stereo not drawn), the growth inhibition is 96.8% (active).

Turning to `CCCCCCC(CCl)c1sc(-c2csc(CCNC(=O)OC(C)(C)C)n2)nc1C(=O)OC` (stereo not drawn), the growth inhibition is -13.5% (inactive).

Turning to `Cc1ccc2c(/C=C/c3ccc(N(C)C)cc3)ccnc2c1C`, the growth inhibition is 86.5% (active).

Regarding `Cc1cc(SC#N)ccc1O`, the growth inhibition was 95.2% (active) and 85.7% (active) and 75% (active).

For `O=C1C(Br)=CC(Br)(Br)C=C1Br`, the growth inhibition was 93.7% (active).

A further test can be described thus: NCI Yeast Anticancer Drug Screen. Data for the CLN2oe strain (AID 163).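 Further: 0% = growth of vehicle-only control cultures.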 To be noted: S. cerevisiae CLN2oe strain, at 1.2 µM, stronger effect = higher value. The essentials:
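Strain altered in cell-cycle control, incubated with compound; growth compared to solvent-treated controls.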
Take `CNC(=O)OCc1c(COC(=O)NC)c(C)n(-c2ccc(Cl)c(Cl)c2)c1C`: the growth inhibition is -30% (inactive).

Regarding `COc1ccc2nc(N/N=C/c3sccc3C)cc(C)c2c1`, the growth inhibition is -2% (inactive).

Turning to `O=C(O)/C=C\C(=O)NNc1ccc(Br)cc1`, the growth inhibition was -6% (inactive).

`S=c1[nH]nc(Cc2ccccc2)c(=S)[nH]1`: the growth inhibition was 26% (inactive).

With `COc1ccc2nc3cccc([N+](=O)[O-])c3c(NCCCO)c2c1`, the growth inhibition is 6% (inactive).

With `CCN(CC)CCSc1c2ccccc2nc2cc(NCC(=O)Nc3ccccc3-c3ccccc3NC(=O)CNc3ccc4c(SCCN(CC)CC)c5ccccc5nc4c3)ccc12`, the growth inhibition was 2% (inactive).

As to `Cc1ccc(N(C=O)c2c([N+](=O)[O-])cc([N+](=O)[O-])c3c2=[N+]([O-])CN=3)cc1`, the growth inhibition was -3% (inactive).

As for `COc1ccc(C(=O)OCCc2ccccc2)cc1`, the growth inhibition was -3% (inactive).

Consider `COc1ccc(C(=O)NCCN(C)C)c2nc3ccccc3cc12`, for which the growth inhibition is 29% (inactive).

For `NCC(O)CSCc1ccc(Cl)cc1` (stereo not drawn), the growth inhibition was -2% (inactive).

On to `CN(C)/N=N/c1nc[nH]c1C(N)=O`, for which the growth inhibition is 1% (inactive).

Take `O=c1[nH]c(=O)n(CCCO)cc1F`: the growth inhibition is 3% (inactive).

Take `COc1ccc(/C(=N/O)c2ccccc2C2=Nc3ccccc3C(NCc3ccccc3)O2)cc1C` (stereo not drawn): the growth inhibition is -2% (inactive).

In the case of `CCCC(=O)OC(OC(=O)CCC)c1ccc([N+](=O)[O-])o1`, the growth inhibition was -1% (inactive).

Consider `O=C(/C(=C/c1ccccc1)CBr)c1ccccc1`, for which the growth inhibition was 2% (inactive).

Take `Cc1cccc(N2CCN(C(=O)/C(=C/c3ccccc3)NC(=O)c3ccccc3)CC2)c1`: the growth inhibition is -6% (inactive).

Take `c1cc(Nc2ccc3c(c2)OCO3)c2cc(C3CCCCC3)ccc2n1`: the growth inhibition is 1% (inactive).

With `Cc1ccc2nc(N/N=C/c3ccc(C)s3)cc(C)c2c1`, the growth inhibition is 5% (inactive).

`COc1cc(NCCCCCNC(C)C)c2ncccc2c1Cl`: the growth inhibition was 0% (inactive).

Turning to `COc1ccc2cc(CN3CCC(C4CCN(Cc5ccc6cc(OC)ccc6c5)CC4)CC3)ccc2c1`, the growth inhibition is 16% (inactive).

For the compound `CC(=O)O/N=C/c1c2ccccc2cc2ccccc12`, the growth inhibition was -10% (inactive).

As for `CC[C@@]1(OC(=O)CN(C)C)C(=O)OCc2c1cc1n(c2=O)Cc2cc3ccccc3nc2-1`, the growth inhibition is -7% (inactive).

For `CC1(C)CC(=O)C(C(CC(c2ccccc2)c2cc3c(cc2O)OCO3)C2=C(O)CC(C)(C)CC2=O)=C(O)C1` (stereo not drawn), the growth inhibition is -5% (inactive).

As to `CCCCCCC(CCl)c1sc(-c2csc(CCNC(=O)OC(C)(C)C)n2)nc1C(=O)OC` (stereo not drawn), the growth inhibition was -3% (inactive).

Consider `CCOC(=O)C1=C(C)NC(C)=C(C(=O)OCC)C1c1cccc([N+](=O)[O-])c1`, for which the growth inhibition is -31% (inactive).

Turning to `Cc1ccc2c(/C=C/c3ccc(N(C)C)cc3)ccnc2c1C`, the growth inhibition is 26% (inactive).

`O=C1C(Br)=CC(Br)(Br)C=C1Br`: the growth inhibition is 24% (inactive).
